Source: PubChem (several laboratories)
697 NFkB inh – inhibitors of the PMA/ionomycin-induced NF-kB reporter in 697 B cells; 697 B-cell NF-kB luciferase reporter, 16 h; inhibition, % at 4 µM; 0.33% of 330,000 active; AID 435022; in the data active means inhibition above about 35%
Gli-Sufu block – Gli-Sufu pathway antagonism. Sufu-KO-LIGHT fibroblasts, Gli luciferase reporter luminescence. inhibition, % at 5 µM. 0.74% of 340,000 active. AID 588413;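 active means inhibition above about 55%, limit read from the data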;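 further: 0% = DMSO-treated cells and 100% = wells with medium but no cells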
Jurkat NFkB inh – lowers PMA/ionomycin-induced NF-kB signal in Jurkat cells; inhibition, % at 4 µM; AID 435003; 0.53% of 330,000 active; PMA/ionomycin-induced NF-kB luciferase reporter, luminescence; in the data active means inhibition above about 50%
Beta cell apopt – blocks beta cell apoptosis; INS-1E cytokine-induced death, ATP luminescence, 48 h; percent of positive-control rescue, neutral wells zero; protection from apoptosis, % (no concentration beside the values); 0.8% of 300,000 active;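 active means Every replicate reaches about 75%, or at least half do and their mean reaches it too, limit read from the data; inconclusive means At least half of replicates reach the limit but their mean does not; inactive means Under half of replicates reach the limit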;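 further: 0% = cytokine-treated negative control wells and 100% = positive control rescue; higher means more ATP so stronger rescue from cytokine killing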
Mdm2 MdmX PPI – inhibitors of human Mdm2/MdmX interaction. O15151+Q00987. SaOS-2 split-luciferase Mdm2/MdmX complementation, luminescence. inhibition, % at 8 µM. 3% of 330,000 active. AID 485346;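 active means inhibition of at least 50% at 8 µM in the primary screen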
Gli-Sufu confirm – Gli-SUFU antagonism confirmation, single concentration; shares compounds with Gli-Sufu block; Sufu-KO-LIGHT cells, Gli luciferase reporter, luminescence; inhibition, % at 5 µM; 40% of 2,500 active;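 active means mean inhibition at 5 µM reaching about 45%, limit read from the data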;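 further: plate controls were DMSO-treated cells for no effect and wells lacking cells for full effect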
Gli cytotox – counter-screen for Gli-SUFU antagonists: cytotoxicity; shares compounds with Gli-Sufu block; cytotoxicity, % at 5 µM; 32% of 2,500 active; Sufu-KO-LIGHT cells cytotoxicity, ATP luminescence; AID 651994;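 active means mean cytotoxicity at 5 µM above about 25%, limit read from the data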;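 further: cells exposed to compound overnight for roughly 16 to 18 hours; plate controls were DMSO wells with cells for no effect and medium without cells for full effect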
Wnt3a counter – inhibits Wnt3a reporter, counter-screen for Gli-SUFU antagonists | shares compounds with Gli-Sufu block | Wnt-LIGHT cells, Wnt3a-driven luciferase reporter, luminescence | inhibition, % at 6.25 µM | 20% of 2,500 active | AID 651995;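 active means mean inhibition above about 25%, limit read from the data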
Active calls of the source: *; ? = inconclusive; / = no result given. Most compounds without a hit are left out; they make up all but 4% or so of the library.

SMILES	697 NFkB inh	Gli-Sufu block	Jurkat NFkB inh	Beta cell apopt	Mdm2 MdmX PPI	Gli-Sufu confirm	Gli cytotox	Wnt3a counter
O=C1CCN(CCc2ccccc2)CCN1[C@H](CSc1ccccc1)Cc1ccccc1	-6.7	62.1*	-2.6	0.8	3.1	26.9	22.7	-12.0
CCOC(=O)c1c(NC(=O)C(=O)N/N=C/c2ccccc2O)sc2c1CCCCC2	-3.3	69.9*	12.0	36.8	14.9	75.3*	17.1	20.4
COc1cc(NS(=O)(=O)c2ccc(C)cc2C)cc(OC)c1OC	12.7	53.3	30.2	/	36.2	50.4*	16.6	10.1
COc1ccc(-n2c(=O)/c(=C\c3cccs3)s/c2=C(/C#N)C(=O)N2CCN(C)CC2)cc1	20.2	56.6*	-7.7	-8.3	12.2	10.1	12.5	-15.6
COc1ccc(NC(=O)CSCC(=O)N2c3ccccc3CCc3ccccc32)cc1	8.9	66.1*	7.4	1.4	13.1	15.4	1.6	-4.0
Cc1nc2ncccn2c1-c1csc(Nc2ccc(N(C)C)cc2)n1	/	61.7*	/	/	/	57.4*	45.4*	-90.4
COc1cccc(/C=N/n2c(COc3ccccc3)n[nH]c2=S)c1	5.2	-16.0	-7.2	-7.8	13.3	/	/	/
COc1cccc(CNC(=O)CN2C(=O)COc3ccc(S(=O)(=O)N4CCCCCC4)cc32)c1	4.1	13.7	2.6	7.8	-0.5	/	/	/
CCCCn1c(CN(C)Cc2ccccc2)nc2c1c(=O)n(C)c(=O)n2C	-31.6	60.2*	22.9	33.8	29.7	52.4*	20.1	22.0
CCNC(=O)Nc1cc(S(=O)(=O)Nc2ccc(OC)cc2)ccc1N1CCOCC1	-15.0	61.1*	23.7	88.5*	27.2	61.0*	46.1*	24.2
Cc1c(C(=O)N2CCN(Cc3ccccc3)CC2)oc2c1C(=O)CC(C)(C)C2	-8.8	51.6	-5.8	-4.8	4.2	14.8	12.6	-44.4
CC(C)N(CCCNC(=O)c1nn(C)c2c1CS(=O)(=O)c1ccccc1-2)Cc1ccccc1	-3.1	61.3*	-3.2	-1.5	20.8	24.5	17.9	-9.1
O=C(N1CCCCC1)C1(S(=O)(=O)c2ccccc2)CC=CC1	-1.9	-6.4	-12.4	-3.5	6.5	/	/	/
CCN1C[C@@H]2[C@@H]3C(=O)N(C)C(=O)[C@@H]3[C@](CC)(C1=O)N2C(=O)c1ccc(F)cc1	/	-4.3	/	/	/	/	/	/
C/C(N)=C(/C#N)C(=O)COC(=O)CNC(=O)c1ccc(Cl)cc1Cl	-2.4	-5.3	-4.2	-5.4	15.0	/	/	/
O=C(O)CSc1nnc(-c2cccc(S(=O)(=O)N3CCOCC3)c2)n1-c1cccc(Cl)c1	10.0	0.7	-4.2	2.2	-21.3	/	/	/
CC(=O)Nc1ccc(NC(=O)C2(C)CC2(Cl)Cl)cc1 (centres undefined)	3.1	1.2	8.1	-1.3	11.1	/	/	/
OC(CN1CCCCCC1)CN(c1ccccc1)c1ccccc1 (centres undefined)	-8.7	51.9	15.5	30.6	-3.8	16.3	11.8	-30.1
Cc1c(C(C)C)c(=O)n(-c2ccc(S(=O)(=O)NCc3ccccc3)cc2)n1C	-8.9	71.4*	47.4	105.0*	22.6	63.0*	23.5	5.6
CCNCc1cc([N+](=O)[O-])ccc1OCC	2.1	9.1	-7.8	-3.7	25.8	/	/	/
Cc1nc2ccc(Br)cn2c(=O)c1Cl	10.6	2.4	4.8	0.5	7.6	/	/	/
O=C(/C=C/c1ccc(OCc2ccccc2)c(OCc2ccccc2)c1)c1cccnc1	-1.4	53.4	5.0	53.2	43.9	25.3	14.6	-20.2
COc1cc(OC)c(NS(=O)(=O)c2cccc(C(=O)OCC(=O)NCC3CCCO3)c2)cc1Cl (centres undefined)	11.3	-13.0	-3.0	-1.0	-11.4	/	/	/
COc1ccc(-c2noc(CCCCC(=O)N3CCN(c4cc(C)ccc4C)CC3)n2)cc1	30.9	67.9*	/	/	49.0	72.9*	28.4*	29.5*
Nc1nc2nccc(-c3cccnc3)n2n1	8.0	95.4*	-20.4	3.5	8.3	11.2	12.2	1.2
SMILES	697 NFkB inh	Gli-Sufu block	Jurkat NFkB inh	Beta cell apopt	Mdm2 MdmX PPI	Gli-Sufu confirm	Gli cytotox	Wnt3a counter
CN(Cc1ccccc1)C(=O)c1cccc(NC(=O)C2CCCN(C(=O)OC(C)(C)C)C2)c1 (centres undefined)	1.6	13.9	4.0	-6.2	16.0	/	/	/
CCOC(=O)c1ccc(CC2S/C(=C(\C#N)C(C)=O)NC2=O)cc1 (centres undefined)	-12.3	5.1	2.5	-0.8	4.3	/	/	/
C[C@H](CO)N1C[C@H](C)[C@@H](CN(C)C(=O)Nc2ccc(C(F)(F)F)cc2)Oc2ccc(NC(=O)C3CCCCC3)cc2C1=O	-16.6	-19.1	-10.1	-0.8	36.6	/	/	/
COc1ccc(C(=O)N/C(=C/c2ccccc2F)C(=O)NCCN2CCOCC2)cc1OC	-40.9	70.8*	-29.0	1.1	-17.8	23.4	9.6	-4.1
O=C(NNC(=O)c1ccccc1O)c1ccc(Cl)c(S(=O)(=O)N2CCCCC2)c1	-12.7	-0.9	7.8	25.4	43.7	/	/	/
CN(C)CCn1c(=O)n(Cc2ccccc2)c(=O)c2c3c(sc21)CCCCC3	-5.5	18.3	0.8	7.8	-3.3	/	/	/
CC1=NCCN1S(=O)(=O)c1cc(Cl)ccc1Cl	1.6	55.8*	0.6	/	10.4	23.2	17.4	-2.8
COc1cc2c(cc1OC)C(C(=O)Nc1ccccc1N1CCN(C)CC1)C1c3ccccc3CCN1C2=O (centres undefined)	12.7	56.3*	6.6	-5.4	22.0	34.2	19.9	-9.9
Cc1nc(N)nc(Nc2ccc(C#N)cc2)c1Br	2.5	55.5*	-2.1	10.4	18.4	32.4	19.7	-2.3
Cc1cc(C)c[n+](C(C)C(=O)c2ccc(-c3ccccc3)cc2)c1 (centres undefined)	26.8	79.9*	33.8	93.0*	15.2	78.9*	23.5	-0.2
Cc1ccc(S(=O)(=O)Nc2cccc(-n3cnnn3)c2)cc1	16.7	2.3	-1.0	-3.7	29.3	/	/	/
COc1ccc(/C=C(\C#N)C(=O)N2CCOCC2)cc1Br	-23.9	7.5	14.9	-6.5	18.5	/	/	/
CC(=O)N1CCN(c2ccc(NC(=O)c3ccc(F)cc3)cc2)CC1	-9.4	-7.2	-10.8	-6.4	12.4	/	/	/
O=C(Nc1ccccc1Br)c1ccc(N2CCCC2=O)cc1	-39.3	-92.5	-67.5	-2.7	-48.9	/	/	/
CCCn1c(-c2ccc[nH]c2=O)nc2cc(C)c(C)cc21	-23.6	37.8	-31.3	1.2	-10.0	/	/	/
COc1ccccc1OC(C)C(=O)Nc1ccccc1C(=O)NCc1cccnc1 (centres undefined)	4.6	56.0*	-3.8	-0.6	-7.4	19.9	11.3	-28.7
Cc1ccc(-c2nn3c(C)nnc3s2)cc1NC(=O)c1ccc(-c2cccc(Cl)c2)o1	8.9	23.0	-3.1	/	-2.6	/	/	/
COc1ccccc1Nc1c2c(nc3ccc(N)cc13)CCCC2	-3.8	6.8	6.6	20.1	27.4	/	/	/
